Assay results as given in PubChem BioAssay AID1159580 (chemical genetic matrix, 2015).
Several values for one entry are separate records, joined by “and”; a condition that tells them apart may be missing. Identical values can stand only once. The campaign covered roughly 5,500 compounds. About 2,000 (36%) were called active. Roughly 18% stayed inconclusive and do not appear here. Cut-off read from the data, not from the text of the source: active = normalized growth mostly below about 0.91 (no sharp cut-off); inconclusive = no clear call, values can overlap the other calls; inactive = mostly above about 0.92. Some of the results follow.

Test: chemical genetic growth profiling, strain panel (AID 1159580);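 note: tested at 20 µM; growth read once vehicle control cultures reached saturation at 30 °C; 1 = growth at the plate median or of vehicle wells; lower values mean less growth of the strain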
Details: S. cerevisiae deletion strains, growth OD

Measured: normalized growth

Cc1cc(C)cc(OCC2CNC(=O)O2)c1 (stereo unspecified)
inactive: locus YAL013W, strain DEP1, stronger effect = lower value 1.01 | locus YAL021C, strain ccr4, stronger effect = lower value 0.995 | locus YAL026C, strain drs2, stronger effect = lower value 0.977 | locus YAL030W, strain snc1, stronger effect = lower value 0.984 | locus YBL061C, strain skt5, stronger effect = lower value 0.97 | locus YBR009C, strain hhf1, stronger effect = lower value 0.985 | locus YBR021W, strain FUR4, stronger effect = lower value 1.02 | locus YBR023C, strain chs3, stronger effect = lower value 0.972 | locus YBR171W, strain sec66, stronger effect = lower value 0.963 | locus YBR229C, strain ROT2, stronger effect = lower value 1 | locus YBR231C, strain swc5, stronger effect = lower value 0.992 | locus YBR279W, strain paf1, stronger effect = lower value 0.969 | locus YCL011C, strain gbp2, stronger effect = lower value 0.977 | locus YCL016C, strain dcc1, stronger effect = lower value 0.979 | locus YCL029C, strain bik1, stronger effect = lower value 1.01 | locus YCL061C, strain MRC1, stronger effect = lower value 0.973 | locus YCL069W, strain vba3, stronger effect = lower value 0.975 | locus YCR088W, strain abp1, stronger effect = lower value 0.977 | locus YDL005C, strain med2, stronger effect = lower value 0.97 | locus YDL035C, strain GPR1, stronger effect = lower value 1.02 | locus YDL040C, strain nat1, stronger effect = lower value 0.972 | locus YDL074C, strain BRE1, stronger effect = lower value 1.03 | locus YDL101C, strain DUN1, stronger effect = lower value 1.02 | locus YDL134C, strain PPH21, stronger effect = lower value 1.02 | locus YDL185W, strain tfp1, stronger effect = lower value 1.02 | locus YDL192W, strain arf1, stronger effect = lower value 1.01 | locus YDR001C, strain nth1, stronger effect = lower value 0.979 | locus YDR069C, strain doa4, stronger effect = lower value 0.986 | locus YDR101C, strain arx1, stronger effect = lower value 1.01 | locus YDR137W, strain rgp1, stronger effect = lower value 0.92 | locus YDR150W, strain NUM1, stronger effect = lower value 1.02 | locus YDR159W, strain sac3, stronger effect = lower value 0.986 | locus YDR162C, strain NBP2, stronger effect = lower value 1.03 | locus YDR195W, strain ref2 0.97 | locus YDR297W, strain sur2, stronger effect = lower value 0.976 | locus YDR318W, strain mcm21, stronger effect = lower value 1.02 | locus YDR334W, strain swr1, stronger effect = lower value 0.966 | locus YDR335W, strain msn5, stronger effect = lower value 0.971 | locus YDR388W, stronger effect = lower value 1.01 | locus YDR392W, strain spt3, stronger effect = lower value 0.983 | locus YDR502C, strain sam2, stronger effect = lower value 1.02 | locus YEL003W, strain gim4, stronger effect = lower value 0.981 | locus YEL037C, strain rad23, stronger effect = lower value 0.979 | locus YEL061C, strain CIN8 (second series), stronger effect = lower value 0.966 | locus YEL061C, strain CIN8, stronger effect = lower value 1 | locus YER015W, strain faa2, stronger effect = lower value 0.982 | locus YER016W, strain bim1, stronger effect = lower value 0.983 | locus YER110C, stronger effect = lower value 1.01 | locus YER111C, strain swi4, stronger effect = lower value 0.971 | locus YER155C, strain BEM2 (second series), stronger effect = lower value 0.972 | locus YER155C, strain BEM2, stronger effect = lower value 1.02 | locus YER167W, strain BCK2, stronger effect = lower value 1.02 | locus YGL078C, strain dbp3, stronger effect = lower value 1.01 | locus YGL086W, strain mad1, stronger effect = lower value 1.01 | locus YGL167C, strain pmr1, stronger effect = lower value 0.971 | locus YGL173C, strain kem1, stronger effect = lower value 0.966 | locus YGL227W, strain vid30, stronger effect = lower value 0.972 | locus YGL240W, strain doc1, stronger effect = lower value 0.976 | locus YGL248W, strain PDE1, stronger effect = lower value 1.01 | locus YGL253W, strain hxk2, stronger effect = lower value 0.97 | locus YGR078C, strain PAC10, stronger effect = lower value 1.01 | locus YGR135W, strain pre9, stronger effect = lower value 0.998 | locus YGR229C, strain SMI1, stronger effect = lower value 1.02 | locus YGR252W, strain gcn5, stronger effect = lower value 1 | locus YHR013C, strain ard1, stronger effect = lower value 0.928 | locus YHR027C, strain rpn1, stronger effect = lower value 0.964 | locus YHR030C, strain SLT2, stronger effect = lower value 1.01 and 1.04 | locus YHR079C, strain IRE1 (second series), stronger effect = lower value 1.02 | locus YHR079C, strain IRE1, stronger effect = lower value 1.05 | locus YHR094C, strain hxt1, stronger effect = lower value 1.02 | locus YHR129C, strain ARP1, stronger effect = lower value 1.02 | locus YHR142W, strain chs7, stronger effect = lower value 0.968 | locus YHR200W, strain rpn10, stronger effect = lower value 1.02 | locus YIL066C, strain RNR3, stronger effect = lower value 1.02 | locus YIL073C, strain SPO22, stronger effect = lower value 1.03 | locus YIL125W, strain kgd1, stronger effect = lower value 1.01 | locus YIR030C, strain dcg1, stronger effect = lower value 1.02 | locus YJL092W, strain hpr5, stronger effect = lower value 0.972 | locus YJL095W, strain BCK1 (second series), stronger effect = lower value 0.971 | locus YJL095W, strain BCK1, stronger effect = lower value 1.01 and 1.02 | locus YJL115W, strain asf1, stronger effect = lower value 0.965 | locus YJL129C, strain trk1, stronger effect = lower value 0.974 | locus YJL134W, strain LCB3, stronger effect = lower value 1.02 | locus YJL154C, strain vps35, stronger effect = lower value 0.973 | locus YJL164C, strain tpk1, stronger effect = lower value 0.98 | locus YJL166W, strain qcr8, stronger effect = lower value 0.981 | locus YJL168C, strain set2, stronger effect = lower value 1.02 | locus YJL187C, strain SWE1 (second series), stronger effect = lower value 1.01 | locus YJL187C, strain SWE1, stronger effect = lower value 0.982 | locus YJR043C, strain POL32, stronger effect = lower value 1.02 | locus YJR066W, strain TOR1, stronger effect = lower value 0.99
